Measurements taken from the supplement of paper PMC10105736.
Unmarked numbers belong to inactive results.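 How the source made its calls: active = MAPPIT score above the 99th percentile of random reference set scores in the same batch; inactive = at or below it.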

Key:
Assay in all cases: MAPPIT interaction score (arbitrary units); higher = stronger binary interaction signal, active = hit call of the paper
Six4 = conditions: MAPPIT configuration: N-N; pair source set: Lit-BS-16
Slh = conditions: MAPPIT configuration: N-N; pair source set: Finley_Y2H
Sms = conditions: MAPPIT configuration: N-N; pair source set: Finley_Y2H
Snap29 = conditions: MAPPIT configuration: N-C; pair source set: Lit-BM-16
Sirt2 = conditions: MAPPIT configuration: N-N; pair source set: Finley_Y2H
SmydA-8 = conditions: MAPPIT configuration: N-N; pair source set: screen_2
Snapin = conditions: MAPPIT configuration: N-N; pair source set: Lit-BM-16
Sod3 = target: Sod3
Smn = conditions: MAPPIT configuration: N-C; pair source set: Lit-BM-16
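Further: HEK293T cells with Epo stimulation, STAT-responsive firefly luciferase reporter, fold induction versus unstimulated cells divided by the larger fold induction of two negative controls lacking either bait or prey.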

B1: CG30031 (protein)
chain: MLKFVILLSAVACALGGTVPEGLLPQLDGRIVGGSATTISSFPWQISLQRSGSHSCGGSIYSSNVIVTAAHCLQSVSASVLQIRAGSSYWSSGGVTFSVSSFKNHEGYNANTMVNDIAIIKINGALTFSSTIKAIGLASSNPANGAAASVSGWGTLSYGSSSIPSQLQYVNVNIVSQSQCASSTYGYGSQIRSTMICAAASGKDACQGDSGGPLVSGGVLVGVVSWGYGCAYSNYPGVYADVAALRSWVISNA
With B1 the MAPPIT interaction score (Six4) was -0.185.

B2: rux (protein)
chain: MSAPEEHKETPLEVIHEFINGVDDGTIRRDLGEDCILSFYSRNVRGAKAITGFLRNQLTMRYKHEGFEEAAQIEWGDELLLKARFGRSFDSERRRIYEEKERTGTTLHVRPESDDEEVNEKFSSTLITPPRPSSYNLNSLKYVEACGLLNKRNEHIYGGLDMGESCAVHLTLGYRSTFLPGGQVSGFEICLAVYDRGLTSLKRSTLIPPLCSISFARRASARCNPTTDDEEDTEEDSTPPTARRCVRRTLFTEENTQKEEDADFIPVVEQEQPAPQEQPAPQQAEETGEVVIPVDISTALKTTNFSSCTPRKRQQATNGNEVVRKRATGPRRMRF
Work on B2 yielded an MAPPIT interaction score (Slh) of -0.123.

B3: l(2)34Fc (protein)
chain: MFRLLVLAACLAISVHAYSDGAPKAACRDLTPQHGAKLQVTKPPYSISGPSHVRSDQKLTLTLGGDEFLGFMIQARDGQNRVVGQFQVVDSVHSQTLDCSGKDDTITHLSAQKGKPLTGITFDWIPPAGYKGNVKFMATVVQTGFVYWVGRVTKDIDVE
B3 gave an MAPPIT interaction score (Sms) of 0.335.

B4: Syx4 (protein)
chain: MGKDRLPELLQRSLSTNSSNSSSNGSLLLNVYSGTTEFIIGNTGGNNNSYSVVSQNSHSCSNNNSSTEPKDRSSSKMTQYGSNVDDILNPYTEIRQQLAQIAANLETMNRMAQTVNLRTFNENEMDELHNKNLRLGNQLMTRFNDFKANLPAENDYSLEARMKRTLFYGLHQTFINLWHKNELFLQNYETKVKKNLRLHTKIINSEASEQEIELLIENKTTKLFVDNFLQETEKERQTLREMMDRFNELRRLEKSIEEVHALFMRIQTLVMEQSEVIQRVEFHAQQATLHVDKGADELDQAEQHQKKARKKKIMLIVILAAVLLVLLLVGIYL
Binder B4 has an MAPPIT interaction score (Snap29) of 3.12.

B5: Pgam5 (protein)
chain: MRKLTSFVCGTGAGLAAYYLQRLRDPQTVVQNSWTHSDKPVDPWALWDTNWDCREPRALVRPLRNSQPEEENRYNAELEKAKAKKARHIILVRHGEYLDVGDSDDTHHLTERGRKQAEFTGKRLCELGIKWDKVVASTMVRAQETSDIILKQIDFEKEKVVNCAFLREGAPIPPQPPVGHWKPEASQFLRDGSRIEAGFRRYFHRAYPDQEKESYTLIVGHGNVIRYFVCRALQFPAEGWLRININHASITWLTISPSGNVSIKYLGDSGFMPAELLTNRIPRDVKNVV
B5 gave an MAPPIT interaction score (Sirt2) of 0.996.

B6: Hsp67Bc (protein)
chain: MPDIPFVLNLDSPDSMYYGHDMFPNRMYRRLHSRQHHDLDLHTLGLIARMGAHAHHLVANKRNGELAALSRGGASNKQGNFEVHLDVGLFQPGELTVKLVNECIVVEGKHEEREDDHGHVSRHFVRRYPLPKEFDSDAIVSTLSEDGVLNITVPPLVSKEELKERIIPIKHVGPSDLFQNGNGHKEAGPAASASEPEAK
B6 showed an MAPPIT interaction score (SmydA-8) of -0.475.

B7: Dysb (protein)
chain: MFGNLKKKLSSAIQEGLVISENLQQQYRQRVSSGNSGSSQASGITTPISPLGLNESLSSSRSSSLSLSAPFQLTDGVPSHLNVAAGCSLLAKYEDDWQQIHGANEKNAEKAAQIANQISGIQDQASHQHRIMSELNSSLAGIPTLIAQLQNSSQVLNSLEEMGKQLEIELEKLEDLREECELQEFILEQQFQLSRHKQKKLNELEQYRQQIAQKHQSKIKDQEQTLLKLQRERQAVFDDAFREDMEEYKQRGQLTKIQTTSNKLALEEVVLEANEVETKDALEQFLNG
In the case of B7, the MAPPIT interaction score (Snapin) is reported as 3.8 (active).

B8: Drs (protein)
chain: MMQIKYLFALFAVLMLVVLGANEADADCLSGRYKGPCAVWDNETCRRVCKEEGRSSGHCSPSLKCWCEGC
For B8, the MAPPIT interaction score (Sod3; MAPPIT configuration: N-C, pair source set: screen_4) was 1.45.

B9: shv (protein)
chain: MQLIKCLVIIQLSLLLVEESFAGRDFYKILNVKKNANTNEVKKAYRRLAKELHPDKNKDDPDASTKFQDLGAAYEVLSNPDKRKTYDRCGEECLKKEGMMDHGGDPFSSFFGDFGFHFGGDGQQQDAPRGADIVMDLYVSLEELYSGNFVEIVRNKPVTKPASGTRKCNCRQEMVTRNLGPGRFQMIQQTVCDECPNVKLVNEERTLEIEVEQGMVDGQETRFVAEGEPHIDGEPGDLIVRVQQMPHPRFLRKNDDLYTNVTISLQDALVGFSMEIKHLDGHLVPVTREKVTWPGARIRKKGEGMPNFENNNLTGNLYITFDVEFPKKDLTEEDKEALKKILDQSSINRIYNGL
B9 gave an MAPPIT interaction score (Sod3; MAPPIT configuration: N-N, pair source set: Curagen_high_conf) of 0.367.

B10: Gem2 (protein)
chain: MQHEPEDQTFQLQALEICEPDSSFDPQKPPESGEEYLMHMFYERKRCPAVVTKRSSKIRNNTGNTTLEMLDNPELPPFKCLLPTPEWRDEQVKSFQAARSQVLVLRKELANNNYDQSGEPPLTSDQEKWKEFCRNQQPLLSTLLHLTQNDLELLLEMLSKWLQDPNTTVDLLHDVWLARWLYATLVCLHLPLEPHVFSTLRYIARTCIHLRNQLKEDEVQRAAPYNLLLTLTVQVFAQNDFKDYI
With B10 the MAPPIT interaction score (Smn) was 2.73.
